The source made the active and inactive calls. The calls were made as follows: active = hit-call score of the fitted dose curve at least 0.9, where 1 is the maximum; inactive = score below 0.9.

Read-out in test [1]: Human Leukocyte Antigen - DR isotype (HLADR), HLA-DRA (gene 3122)
The experiment in a line: BSK_3C_HLADR: BioMAP Diversity Plus: 3C Assay for Human Leukocyte Antigen - DR isotype (HLADR) Biomarker Activity (AID 2283019). To be noted: primary human endothelial cells (HUVEC); actives raise or lower the signal. The method, boiled down: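 Primary human umbilical vein endothelial cells (3C system) were dosed with compound and cell-surface HLA-DR was quantified by ELISA at 24 h. Activity was fitted bidirectionally against DMSO as negative control and baseline.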

Read-out in test [2]: Interleukin-8 (IL8), CXCL8 (gene 3576)
Kind of test: BSK_3C_IL8: BioMAP Diversity Plus: 3C Assay for Interleukin-8 (IL8) Biomarker Activity (AID 2283020). The settings on record: primary human endothelial cells (HUVEC); actives raise or lower the signal. The method, boiled down: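 Primary human umbilical vein endothelial cells were dosed for 24 h. IL-8 was quantified by ELISA and fitted bidirectionally against DMSO. Cytotoxicity was assessed in parallel cultures by SRB staining at 560 nm.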

Read-out in test [3]: Monokine induced gamma interferon (MIG), CXCL9 (gene 4283)
Kind of test: BSK_3C_MIG: BioMAP Diversity Plus: 3C Assay for Monokine induced gamma interferon (MIG) Biomarker Activity (AID 2283021). The settings on record: primary human endothelial cells (HUVEC); actives raise or lower the signal. The essentials: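 HUVEC primary endothelial cultures dosed with chemical; MIG quantified by ELISA at 24 h. Data fitted bidirectionally against DMSO control, with parallel SRB total-protein staining for cytotoxicity.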

The nature of test [4]: BSK_3C_SRB: Viability Assessment in the BioMAP Diversity Plus: 3C Assay (AID 2283023).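 Also: fitted both ways against DMSO so a hit may be signal rise or drop.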 To be noted: primary human endothelial cells (HUVEC). The essentials:
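Primary human umbilical vein endothelial cells in the 3C system were read 24 h after compound dosing. Total protein was stained with 0.1% sulforhodamine B after 10% TCA fixation and read at 560 nm, with bidirectional fitting against DMSO as baseline.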

Read-out in test [5]: Matrix Metallopeptidase 1 (MMP1), MMP1 (gene 4312)
Kind of test: BSK_BE3C_MMP1: BioMAP Diversity Plus: BE3C Assay for Matrix Metallopeptidase 1 (MMP1) Biomarker Activity (AID 2283024). To be noted: primary human bronchial epithelial cells; actives raise or lower the signal. The essentials:
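Human primary bronchial epithelial cells (BE3C system) dosed for 24 h; MMP-1 quantified by ELISA. Bidirectional fit against DMSO; cytotoxicity tracked in parallel cultures by SRB total-protein staining.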

Read-out in test [6]: Pselectin, SELP (gene 6403)
Kind of test: BSK_4H_Pselectin: BioMAP Diversity Plus: 4H Assay for Pselectin Biomarker Activity (AID 2283026). The settings on record: primary human endothelial cells (HUVEC); actives raise or lower the signal. The method, boiled down: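 Primary human umbilical vein endothelial cells were treated 24 h, and cell-surface P-selectin was then quantified by ELISA. Bidirectional fit versus DMSO; cytotoxicity checked in parallel cultures by SRB total-protein staining.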

Test [7] is described as follows: BSK_4H_SRB: Viability Assessment in the BioMAP Diversity Plus: 4H Assay (AID 2283027).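 Also: cells exposed to compound for 24 h before staining.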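 As to AC50: curves fitted both ways versus DMSO so AC50 may be loss or gain.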 The settings on record: primary human endothelial cells (HUVEC). The method, boiled down: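 Human umbilical vein endothelial cells were dosed with chemical and, after 24 h, fixed with 10% TCA, stained with 0.1% sulforhodamine B, and read at 560 nm to give total protein as a cytotoxicity measure. Bidirectional fitting relative to DMSO control.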

A short description of test [8]: BSK_BE3C_SRB: Viability Assessment in the BioMAP Diversity Plus: BE3C Assay (AID 2283028). To be noted: primary human bronchial epithelial cells. The essentials:
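Human primary bronchial epithelial cells were exposed to test chemicals for 24 h. Total protein in parallel cultures was then measured by staining with 0.1% sulforhodamine B after 10% TCA fixation, with absorbance read at 560 nm. Activity was fitted bidirectionally against DMSO.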

Read-out in test [9]: Thrombomodulin, THBD (gene 7056)
The experiment in a line: BSK_3C_Thrombomodulin: BioMAP Diversity Plus: 3C Assay for Thrombomodulin Biomarker Activity (AID 2283029). To be noted: primary human endothelial cells (HUVEC); actives raise or lower the signal. The method, boiled down:
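Human umbilical vein endothelial cells were exposed to chemicals for 24 h; cell-surface thrombomodulin quantified by ELISA, with bidirectional fitting against DMSO baseline.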

Read-out in test [10]: Urokinase-type plasminogen activator receptor (uPAR), PLAUR (gene 5329)
The experiment in a line: BSK_4H_uPAR: BioMAP Diversity Plus: 4H Assay for Urokinase-type plasminogen activator receptor (uPAR) Biomarker Activity (AID 2283030). The settings on record: primary human endothelial cells (HUVEC); actives raise or lower the signal. The method, boiled down:
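Primary human umbilical vein endothelial cells were exposed to chemical for 24 h before cell-surface uPAR was quantified by ELISA. Activity was fitted bidirectionally against the DMSO negative control baseline.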

Read-out in test [11]: Human Leukocyte Antigen - DR isotype (HLADR), HLA-DRA (gene 3122)
The experiment in a line: BSK_BE3C_HLADR: BioMAP Diversity Plus: BE3C Assay for Human Leukocyte Antigen - DR isotype (HLADR) Biomarker Activity (AID 2283032). To be noted: primary human bronchial epithelial cells; actives raise or lower the signal. The method, boiled down: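 Human primary bronchial epithelial cells (BE3C system) exposed to compound for 24 hours; cell-surface HLA-DR measured by ELISA, fitted bidirectionally relative to DMSO. Total protein by SRB in parallel cultures tracked cytotoxicity.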

Read-out in test [12]: Interferon-gamma inducible Protein 10 (IP10), CXCL10 (gene 3627)
The experiment in a line: BSK_BE3C_IP10: BioMAP Diversity Plus: BE3C Assay for Interferon-gamma inducible Protein 10 (IP10) Biomarker Activity (AID 2283034). To be noted: primary human bronchial epithelial cells; actives raise or lower the signal. The essentials:
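Primary human bronchial epithelial cells, with IP-10 measured by ELISA 24 hours after chemical dosing. Bidirectional fit against DMSO; cytotoxicity checked by SRB total protein staining in parallel cultures.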

Read-out in test [13]: Monokine induced gamma interferon (MIG), CXCL9 (gene 4283)
Kind of test: BSK_BE3C_MIG: BioMAP Diversity Plus: BE3C Assay for Monokine induced gamma interferon (MIG) Biomarker Activity (AID 2283035). The settings on record: primary human bronchial epithelial cells; actives raise or lower the signal. The method, boiled down:
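ELISA read-out of MIG in human lung bronchial epithelial primary cultures, 24 h post-dosing. Bidirectional curve fit vs DMSO baseline.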

Read-out in test [14]: Transforming growth factor beta 1 (TGFb1), TGFB1 (gene 7040)
The experiment in a line: BSK_BE3C_TGFb1: BioMAP Diversity Plus: BE3C Assay for Transforming growth factor beta 1 (TGFb1) Biomarker Activity (AID 2283036). To be noted: primary human bronchial epithelial cells; actives raise or lower the signal. The essentials: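 Primary human bronchial epithelial cells dosed with chemical; TGF-b1 measured by ELISA 24 h after dosing. Bidirectional curve fitting against DMSO negative control; SRB total-protein staining in parallel cultures gauged cytotoxicity.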

Read-out in test [15]: Plasminogen activator inhibitor-1 (PAI1), SERPINE1 (gene 5054)
The experiment in a line: BSK_BE3C_PAI1: BioMAP Diversity Plus: BE3C Assay for Plasminogen activator inhibitor-1 (PAI1) Biomarker Activity (AID 2283037). To be noted: primary human bronchial epithelial cells; actives raise or lower the signal. The method, boiled down: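 Primary human bronchial epithelial cells (BE3C system) exposed 24 h; PAI-1 quantified by ELISA. Parallel sulforhodamine B staining of total protein flags cytotoxicity. Bidirectional fit versus DMSO.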

Read-out in test [16]: urokinase plasminogen activator (uPA), PLAU (gene 5328)
The experiment in a line: BSK_BE3C_uPA: BioMAP Diversity Plus: BE3C Assay for urokinase plasminogen activator (uPA) Biomarker Activity (AID 2283038).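 Also: uPA protein level quantified by ELISA in cell cultures; uPA read one day after compound addition.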 To be noted: primary human bronchial epithelial cells; actives raise or lower the signal. The essentials:
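Human primary bronchial epithelial cells were exposed to chemical for 24 h, then uPA levels were measured by ELISA. Responses were fitted bidirectionally against DMSO as negative control and baseline. Parallel SRB staining of total protein gauged overt cytotoxicity.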

Read-out in test [17]: Urokinase-type plasminogen activator receptor (uPAR), PLAUR (gene 5329)
Kind of test: BSK_BE3C_uPAR: BioMAP Diversity Plus: BE3C Assay for Urokinase-type plasminogen activator receptor (uPAR) Biomarker Activity (AID 2283039).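 Also: cells exposed to compound for one day before measurement.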 To be noted: primary human bronchial epithelial cells; actives raise or lower the signal. The essentials:
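Primary human bronchial epithelial cells dosed for 24 h; uPAR quantified by ELISA with bidirectional fitting against DMSO. Overt cytotoxicity assessed in parallel cultures by SRB total-protein staining (0.1% SRB, 560 nm).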

Read-out in test [18]: Vascular endothelial growth factor receptor 2 (Homo sapiens) (UniProt P35968)
Kind of test: BSK_4H_VEGFRII: BioMAP Diversity Plus: 4H Assay for Vascular endothelial growth factor receptor 2 (VEGFR2) Biomarker Activity (AID 2283031). The settings on record: primary human endothelial cells (HUVEC); actives raise or lower the signal. The method, boiled down:
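Primary human umbilical vein endothelial cells in the BioMAP 4H system were dosed with test chemical, and 24 h later VEGFRII was measured by ELISA. Activity was fitted bidirectionally against DMSO as negative control and baseline.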

Read-out in test [19]: Vascular cell adhesion molecule 1 (VCAM1), VCAM1 (gene 7412)
The experiment in a line: BSK_4H_VCAM1: BioMAP Diversity Plus: 4H Assay for Vascular cell adhesion molecule 1 (VCAM1) Biomarker Activity (AID 2283033). The settings on record: primary human endothelial cells (HUVEC); actives raise or lower the signal. The method, boiled down:
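Primary human umbilical vein endothelial cells, 4H stimulation system, treated for 24 h; cell-surface VCAM-1 quantified by ELISA. Bidirectional fitting against DMSO; cytotoxicity tracked by SRB total-protein staining in parallel cultures.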

For the molecule `CC(C)(C)C(=O)C(Oc1ccc(Cl)cc1)n1cncn1` (stereo not given), in test [1], the AC50 (as a rule, the concentration giving half of the maximal activity seen) is 31.4 µM (active). In addition, the result in [2], in [3], in test [4], in [5], in [6] and in test [7] was inactive. The result in test [8], in test [9], in test [10], in test [11], in test [12] and in test [13] was inactive. The outcome in test [14], in test [15], in [16] and in test [17] was inactive.

Consider `CCC(C)n1c(=O)[nH]c(C)c(Br)c1=O` (stereo not given), for which the outcome in test [1], in [2], in test [3], in test [4], in test [5] and in test [6] was inactive. The result in [7], in test [8], in [9], in test [10], in test [18] and in [11] was inactive. In addition, the result in [12], in test [13], in test [14], in test [15], in test [16] and in test [17] was inactive.

Consider `CS(=O)(=O)c1ccc(C(=O)C2C(=O)CCCC2=O)c([N+](=O)[O-])c1`, for which the result in test [1], in test [2], in [3], in test [4], in test [5] and in test [6] was inactive. Moreover, the outcome in test [7], in test [8], in test [9], in test [10], in test [11] and in test [12] was inactive. Also, the result in test [13], in [14], in test [15], in test [16] and in test [17] was inactive.

`CCNC(=O)NC(=O)C(C#N)=NOC`: the outcome in test [1], in test [2], in [3], in [4], in test [5] and in [6] was inactive. Moreover, the result in test [7], in [8], in test [9], in test [10], in test [11] and in [12] was inactive. Moreover, the outcome in test [13], in test [14], in test [15], in [16] and in [17] was inactive.

Turning to `CCOC(=O)C(C)OC(=O)c1cc(Oc2ccc(C(F)(F)F)cc2Cl)ccc1[N+](=O)[O-]` (stereo not given), the concentration at half-maximal activity (AC50) is 3.97 µM (active) in test [1]; 13.3 µM (active) in [4]; 13.1 µM (active) in test [7]; 10 µM (active) in test [10]; 29.7 µM (active) in test [11]. Further, the result in test [2], in [3], in test [5], in [6], in test [8] and in test [9] was inactive. Further, the outcome in test [19], in test [12], in [13], in [14], in test [15] and in [16] was inactive. For the same molecule, the result in [17] was inactive.

Consider `CCCCC(O)(Cn1cncn1)c1ccc(Cl)cc1Cl` (stereo not given), for which the AC50 in test [1] was 20 µM (active); in [5], 12.8 µM (active); in test [7], 14.3 µM (active); in test [11], 16 µM (active); in [12], 26.8 µM (active). The outcome in test [2], in test [3], in test [4], in [6], in test [8] and in test [9] was inactive. Also, the result in test [10], in [19], in [13], in [14], in test [15] and in test [16] was inactive. In test [17], the result was inactive.

The values are drawn from PubChem BioAssay (EPA / NIEHS).
